Several values for one entry are separate records, joined by “and”; a condition that tells them apart may be missing. Equal entries are not always repeated. Some compounds were tested as several samples or in several runs, with calls that do not always agree. Activity calls are given as the source filed them. The calls were made as follows: active = hit-call score of the fitted dose curve at least 0.9, where 1 is the maximum; inactive = score below 0.9.
Assay: CCTE_Padilla_ZF_144hpf_TERATOSCORE: (Legacy) CCTE's 144 Hour Post-fertilization zebrafish Assay Teratoscore, Padilla Lab (AID 2283679);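 as to AC50: teratogenicity score from eye scoring of death hatching and malformations at 144 hpf; higher score means more developmental defects relative to DMSO baseline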
Description: CCTE_Padilla_ZF_144hpf is a whole embryo, multiplexed assay. Zebrafish embryos were exposed to chemicals starting 6 hr post-fertilization for 5 days in 96-well plates. Developing larvae were examined microscopically daily for malformation and mortality.CCTE_Padilla_ZF_144hpf_TERATOSCORE is one of one assay component(s) measured or calculated from the CCTE_Padilla_ZF_144hpf assay. It is designed to make measurements of developmental malformations and mortality as detected with brightfield microscopy.Data from the assay component CCTE_Padilla_ZF_144hpf_TERATOSCORE was analyzed into 1 assay endpoint. This assay endpoint, CCTE_Padilla_ZF_144hpf_TERATOSCORE, was analyzed in the positive analysis fitting direction relative to DMSO as the negative control and baseline of activity. Using a type of morphological reporter, gain-of-signal activity can be used to understand changes in developmental defect as they relate to the whole embryo. To generalize the intended target to other relatable targets, this assay endpoint is annotated to the malformation intended target family, where the subfamily is total.
Zebrafish husbandry: Wild type adult zebrafish (Danio rerio; undefined outbred stock obtained from Aquatic Research Organisms, Hampton, NH, 03842) were housed in an AAALAC-approved animal facility at 28C with a 14:10 h light: dark cycle (lights on at 08:30 h). Adult fish (2-3 females per male; density = 15-20 adults per tank) were kept in one of several 9-liter (L) flow-through colony tanks (Aquaneering Inc., San Diego, CA). All adults in a colony tank were placed in a 2 L (static) breeding tank (Aquatic Habitats, Apopka, FL) one hour prior to light onset. Typically, adults from two to three colony tanks were mated on the same day. Two hours after light onset the adults were returned to the colony tank. All embryos were gathered from each breeder tank, pooled, and placed in a 28C water bath for 2 h, followed by two washes with 0.06% bleach (v/v) in 10% Hanks' Balanced Salt Solution (13.7 mM NaCl 0.54 mM KCl, 25 uM Na2HPO4, 130 uM CaCl2 100 um MgSO4 and 420 um NaHCO3,), hereafter referred to as Hanks' solution, for 5 min in order to remove any residual bacteria or fungi. Immediately following washing, the embryos were examined, and healthy embryos were separated from dead or unfertilized eggs and moved into fresh Hanks'. Single Concentration Study: The chemicals were arrayed on a 96-well stock plate, 80 chemicals per plate, 20 mM concentration of each, with 16 DMSO (vehicle) controls. The embryos were exposed to the chemicals (80 Mfinal concentration, renewed daily) by immersion from 0 dpf until 5 dpf. Eighty micromolar was chosen as the highest concentration for two reasons (1) because the stock solutions were prepared at 20 mM in 100% DMSO. On 6 dpf, each embryo/larva was assessed for viability, hatching status and malformations. There were 4 embryos per concentration per chemical (each embryo on a separate microtiter plate). […] Chemical exposures: Zebrafish embryos were exposed in 96-well plates. Briefly, on day 0, approximately 6-8 h after fertilization, zebrafish embryos (with chorions) were placed 1 embryo per well in Millipore Multiscreen Nylon mesh plates (catalog number MANMN4050, Millipore Corp, Bedford, MA) and exposed to nominal concentrations of the chemicals. In each well, 1 ul of the chemical in DMSO from the stock plate was diluted with 250 ul of 10% Hanks' solution; the final DMSO concentration was 0.4% (v/v) in all wells; vehicle controls receives DMSO only. Each plate was sealed with a non-adhesive material (Type A, BioRad, Hercules, CA), covered with a lid, and wrapped in Parafilm to minimize evaporation. All embryos and larvae were kept in a 26C incubator with a 14:10 h light-dark cycle (with lights on at 08:30 h and off at 22:30 h). […]

Compound	outcome	AC50
CCCCCCCCOC(=O)c1ccccc1C(=O)OCCCCCCCC	inactive	–
c1ccc(-c2ccccc2)cc1	inactive	4.5 µM (active)
Nc1ccc(-c2ccc(N)cc2)cc1	–	33 µM (active)
Cc1ccccc1CO[C@@H]1C[C@@]2(C(C)C)CC[C@]1(C)O2	–	73.1 µM (active)
C[C@]12CCC(=O)C=C1CC[C@@H]1[C@@H]2CC[C@]2(C)C(=O)CC[C@@H]12	–	31.8 µM (active)
O=NN(c1ccccc1)c1ccccc1	–	53.4 µM (active)
CCC(C)(CC)c1cc(NC(=O)c2c(OC)cccc2OC)on1	–	58.2 µM (active)
O=C(NC(=O)c1cc(F)c(F)cc1Cl)Nc1cc(F)ccc1N1CCC(C(=O)O)CC1	–	31 µM (active)
CCC(C)c1cc([N+](=O)[O-])cc([N+](=O)[O-])c1O (stereo not given)	–	0.167 µM (active)
CN(C)CCO	inactive	–
ClC1=C(Cl)[C@]2(Cl)[C@@H]3[C@@H](Cl)[C@H]4O[C@H]4[C@@H]3C1(Cl)C2(Cl)Cl	–	0.547 µM (active)
CC#Cc1cc(C)nc(Nc2ccccc2)n1	–	33.4 µM (active)
CCOC(=O)C(O)(c1ccc(Cl)cc1)c1ccc(Cl)cc1	–	1.71 µM (active)
O=S(=O)(O)C(F)(F)C(F)(F)C(F)(F)C(F)(F)C(F)(F)C(F)(F)F	–	123 µM (active)
CO/C=C(/C(=O)OC)c1ccccc1COc1cccc(C(F)(F)F)n1	–	0.168 µM (active)
Cc1cc2c3c(c1)C(c1ccccc1)=N[C@@H](NC(=O)c1ccncc1)C(=O)N3CC2	–	54.4 µM (active)
ClC1=C(Cl)[C@]2(Cl)[C@@H]3[C@@H]4C[C@@H]([C@H]5O[C@@H]45)[C@@H]3[C@@]1(Cl)C2(Cl)Cl	–	0.345 µM (active)
COS(=O)(=O)OC	inactive	–
CCCCCCCCCC[N+](C)(C)CCCCCCCCCC	–	4.53 µM (active)
CCCCCCCCCc1ccc(O)cc1	–	61.4 µM (active)

Compound	outcome	AC50
CC(C)(O)C(=O)Nc1ccc([N+](=O)[O-])c(C(F)(F)F)c1	–	31.4 µM (active)
Oc1c(Cl)c(Cl)c(Cl)c(Cl)c1Cl	–	0.806 µM (active)
CCSC(=O)N(CC)C1CCCCC1	inactive	–
C1CC2OC2CC1C1CO1 (stereo not given)	–	77.8 µM (active)
CC1=C2C[C@H]3[C@@H](CC=C4C[C@@H](O)CC[C@@]43C)[C@@H]2CC[C@]12O[C@@H]1C[C@H](C)CN[C@H]1[C@H]2C	–	0.115 µM (active)
CN(C)c1nc(=O)n(C2CCCCC2)c(=O)n1C	inactive	–
COc1ccc(O)c(C(C)(C)C)c1	–	57.8 µM (active)
Clc1ccc(C(c2ccccc2Cl)C(Cl)(Cl)Cl)cc1 (stereo not given)	–	16.1 µM (active)
CCOP(=S)(OCC)SCSC(C)(C)C	–	56.3 µM (active)
ClC1=C(Cl)[C@]2(Cl)[C@@H]3[C@H]4C[C@H]([C@@H]5O[C@H]45)[C@@H]3[C@@]1(Cl)C2(Cl)Cl	–	0.00973 µM (active)
Oc1ccc(Cl)cc1Cl	–	56.6 µM (active)
CCC(C)(c1ccc(O)cc1)c1ccc(O)cc1	–	15.5 µM (active) and 1.34 µM (active)
O=C(O)C(F)(F)C(F)(F)C(F)(F)C(F)(F)C(F)(F)C(F)(F)C(F)(F)C(F)(F)C(F)(F)F	–	60.2 µM (active)
Oc1ccc(C(c2ccc(O)cc2)(C(F)(F)F)C(F)(F)F)cc1	–	18.1 µM (active)
O=C(O)C(F)(F)C(F)(F)C(F)(F)C(F)(F)C(F)(F)C(F)(F)C(F)(F)C(F)(F)F	–	53.7 µM (active)
CCC(=O)O[C@H]1CC[C@H]2[C@@H]3CCC4=CC(=O)CC[C@]4(C)[C@H]3CC[C@]12C	–	79.4 µM (active)
CCCN(CCC)N=O	inactive	–
CC(c1ccc(O)cc1)(c1ccc(O)cc1)c1ccc(O)cc1	inactive	–
ClC(Cl)=C(c1ccc(Cl)cc1)c1ccc(Cl)cc1	–	8.32 µM (active)
